rCAG RNA binder: binds r(CAG) RNA repeats; r(CAG) RNA repeat, TO-PRO-1 dye displacement fluorescence; inhibition, % at 3 µM; 370,000 tested, 1.3% active;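 active means inhibition above the plate cutoff, the mean of all test compounds on that plate plus 3 SD, cut at about 35% in these data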;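 further: 0% = DMSO alone and 100% = 100 µM mitoxantrone as full dye displacement; higher means more dye released from RNA so lower well fluorescence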
NadD inh: NadD (S. aureus) enzyme inhibition; purified NadD enzyme, colorimetric absorbance read-out; inhibition, % at 20 µM; 360,000 tested, 0.78% active; AID 602399; in the data active means inhibition above about 26%
FAS-TE inh: inhibitors of human fatty acid synthase thioesterase domain; P49327; recombinant FAS-TE, OMFH fluorogenic substrate, fluorescence endpoint; inhibition, % at 15 µM; 360,000 tested, 0.67% active; AID 602261;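 active means compounds whose normalised, plate-corrected inhibition of enzyme fluorescence in the single-dose primary screen is 50% or more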;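 further: 0% = DMSO with enzyme and 100% = substrate without enzyme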
NR3A LBD binder: NR3A (human) ligand-binding domain modulation; 340,000 tested, 2.5% active; Tm shift relative to glycine control, % at 25 µM; NR3A LBD differential scanning fluorimetry, Tm shift; 0% = protein alone, 100% = glycine-bound protein;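 active means melting temperature shift of at least 10% of the positive control shift, at one fixed dose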
An asterisk follows results filed as active. Rows were chosen to be rich in hits. Some 4.3% of all compounds tested hit in one or more screens of this group.

Screening O=C(OC12CCCN(C1)/C(=C/c1cccnc1)C2)c1ccccc1 (centres undefined) returned rCAG RNA binder 2.3.
CCNc1nc(SCC(=O)Nc2ccc(Cl)c(Cl)c2)nc(N(C)C)n1 was read as rCAG RNA binder 3.9, NadD inh 0.7, FAS-TE inh 12.1 and NR3A LBD binder 10.5*.
Screening Fc1ccc(NC(=S)Nc2ccc(F)c(Cl)c2)cc1Cl returned NadD inh -6.8, FAS-TE inh 42.9 and NR3A LBD binder 12.3*.
Screening C(=C\c1nccc2c1[nH]c1ccccc12)/c1ccccc1 returned rCAG RNA binder 7.8, NadD inh 1.9, FAS-TE inh 17.8 and NR3A LBD binder 16.4*.
CN(CC(=O)Nc1ccccc1Br)C(=O)c1cccnc1Nc1cccc(C(F)(F)F)c1 was read as rCAG RNA binder 15.6, NadD inh 0.2, FAS-TE inh 31.3 and NR3A LBD binder 15.3*.
`O=C1ON=C(c2ccccc2)/C1=C/c1ccc(-c2ccccc2[N+](=O)[O-])o1` gave rCAG RNA binder 25.0, NadD inh 29.6, FAS-TE inh -4.3 and NR3A LBD binder 22.5*.
Screening CC(=O)C1=C(C)N(Cc2ccc(Br)cc2)C(=S)NC1c1cccc(Cl)c1 (centres undefined) returned rCAG RNA binder 3.1.
`COc1cccc(C(=O)Nc2ccc(NC(=O)c3cc4ccccc4o3)c(OC)c2)c1` gave rCAG RNA binder 2.0, NadD inh -9.4, FAS-TE inh 0.5 and NR3A LBD binder 23.3*.
Screening CCc1sc(C(=O)Nc2ccc(NC(C)=O)cc2)cc1C returned rCAG RNA binder 2.2, NadD inh -2.0, FAS-TE inh -5.7 and NR3A LBD binder 11.1*.
`Cc1cc(C)cc(Oc2cc(NC(=O)c3cn(C)nc3C)cc([N+](=O)[O-])c2)c1` gave rCAG RNA binder 11.2, NadD inh -12.8, FAS-TE inh 9.6 and NR3A LBD binder 13.5*.
Screening O=C(O)c1ccc(/C=C2/SC(=S)N(Cc3ccccc3)C2=O)cc1 returned rCAG RNA binder 6.0, NadD inh 0.0, FAS-TE inh 20.8 and NR3A LBD binder 19.9*.
For COc1ccc(-c2cc(C(=O)Nc3ccccc3O)c3ccccc3n2)cc1OC the results were rCAG RNA binder 2.0, NadD inh -0.3, FAS-TE inh -6.7 and NR3A LBD binder -3.0.
For O=C(O)c1ccc(/C=N/N2CCN(Cc3cccc4ccccc34)CC2)cc1 the results were rCAG RNA binder 7.3, NadD inh 9.0, FAS-TE inh 0.1 and NR3A LBD binder 191.9*.
`O=C1NN(c2ccccc2)C(=O)C1=Cc1ccccc1` gave rCAG RNA binder 6.3, NadD inh 3.1 and FAS-TE inh -6.4.
`COc1cccc(/C=C2/SC(=S)N(CCC(=O)N3CCOCC3)C2=O)c1` gave rCAG RNA binder 2.7, NadD inh -0.9, FAS-TE inh -1.2 and NR3A LBD binder 0.3.
Screening O=C(Nc1cc(Cl)cc(Cl)c1)c1cccc(OC(F)F)c1 returned rCAG RNA binder 9.7, NadD inh -14.9, FAS-TE inh 38.1 and NR3A LBD binder 25.5*.
COc1ccc(C(=O)CSc2nnc(-c3ccco3)n2C)cc1 was read as rCAG RNA binder 4.9, NadD inh 4.1, FAS-TE inh -5.6 and NR3A LBD binder -18.8.
`Oc1ccc(Cl)cc1Cc1cc(Cl)ccc1O` gave rCAG RNA binder 17.3, NadD inh -6.9, FAS-TE inh 18.6 and NR3A LBD binder 17.2*.
For Oc1ccc(/C=N/N=C/c2ccc(O)c(O)c2)cc1O the results were rCAG RNA binder 1.1, NadD inh 2.0, FAS-TE inh -2.8 and NR3A LBD binder 27.6*.
For O=C(CNc1ccccc1)N/N=C/c1c(O)ccc2ccccc12 the results were rCAG RNA binder 21.9, NadD inh 4.2, FAS-TE inh 16.6 and NR3A LBD binder 20.2*.
For O=C(O)CCN1C(=O)/C(=C\c2ccc(OCc3ccccc3)c(OCc3ccccc3)c2)SC1=S the results were rCAG RNA binder 12.4, NadD inh 31.1*, FAS-TE inh -48.6 and NR3A LBD binder 0.8.
`Cc1cccc(C(=O)Oc2ccc(/C=N/NC(=O)Cc3ccc([N+](=O)[O-])cc3)cc2)c1` gave rCAG RNA binder 0.6, NadD inh 3.8, FAS-TE inh -3.6 and NR3A LBD binder 7.4.
`COc1cccc(NC(=O)N2CC[C@@H]3[C@H]2c2cc(-c4cccc(C#N)c4)ccc2N(C)[C@@H]3CO)c1` gave rCAG RNA binder 10.8.
Screening Cc1cc(Nc2ccc(Cl)cc2)nc(-c2ccccc2O)n1 returned rCAG RNA binder 25.4, NadD inh 4.5, FAS-TE inh 26.7 and NR3A LBD binder 35.4*.
`CC(=NNC(=O)CSc1nnc(-c2ccccc2)n1-c1ccccc1)c1ccc2ccccc2c1` gave rCAG RNA binder 12.0.

Compound activity deposited in PubChem BioAssay by several laboratories.
